Shown are actives, neighbours in structure and some others; about 7.3% of the full set was active somewhere.
SMN2 splice enh: enhancers of SMN2 splice variant expression; AID 1458; Potency, µM (top dose mostly 46.1 µM), inactives show top-dose activity change, positive = activation, hits mostly activators; 210,000 tested, 2.8% active; HEK293 SMN2-luciferase splicing reporter, luminescence, 30-36 h; further: % of control where 0% means no effect; nearly all actives have a fitted effect of over 55% in size
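qHTS luciferase splicing reporter: luminescence rises when SMN2 exon 7 is included in transfected HEK293 cells. Compound exposure lasted 30-36 h at 37C, with 4.5 mM final sodium butyrate as control, followed by a ONE-Glo read.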
ELG1 genotoxic: genotoxicity induction in ELG1-luciferase HEK293T cells. HEK293T ELG1-luciferase reporter, luminescence, 16 h. Potency, µM (series often up to 46 µM), without a hit: at the top dose activity change, positive = activation, usual class: activators. 330,000 tested, 1.3% active. AID 504466; further: % of control where 0% means no effect; nearly all actives have a fitted effect of over 60% in size
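Quantitative HTS format in 1536-well plates. HEK293T ELG1-luciferase reporter cells receive test compound and are incubated 16 hr at 37 °C, 5% CO2; ONE-Glo added, 30 min room temperature, then luminescence read.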
Rab9 prom act: activates the Rab9 promoter | AID 485297 | Huh7 Rab9 promoter-luciferase reporter, luminescence, 24 h | 320,000 tested, 2.8% active | Potency, µM (doses to about 9.22 µM), inactives show at the highest dose activation, negative = inhibition, actives largely listed as activators; further: % of control where 0% means no effect; nearly all actives have a fitted effect of over 60% in size
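Huh7 cells stably carrying a Rab9 promoter-luciferase reporter, 1500 cells per well in OP-MEM I with 10% FBS, treated with compound 24 hours at 37C. Luciferase activity read by luminescence after 10 minutes with Amplite reagent.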
FLuc modulator: firefly luciferase modulation, counter-screen for miR-21 project; P08659; purified FLuc, Km substrates, luminescence inhibition; Potency, µM (top dose mostly 57.5 µM), for the others: at the top dose activity change, negative = inhibition, usual class: inhibitors; 360,000 tested, 6.9% active; AID 588342;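 further: plate controls were vehicle for no effect and reference inhibitor for full effect; nearly all actives have a fitted effect of over 55% in size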
Target sequence (P08659 whole entry, looked up): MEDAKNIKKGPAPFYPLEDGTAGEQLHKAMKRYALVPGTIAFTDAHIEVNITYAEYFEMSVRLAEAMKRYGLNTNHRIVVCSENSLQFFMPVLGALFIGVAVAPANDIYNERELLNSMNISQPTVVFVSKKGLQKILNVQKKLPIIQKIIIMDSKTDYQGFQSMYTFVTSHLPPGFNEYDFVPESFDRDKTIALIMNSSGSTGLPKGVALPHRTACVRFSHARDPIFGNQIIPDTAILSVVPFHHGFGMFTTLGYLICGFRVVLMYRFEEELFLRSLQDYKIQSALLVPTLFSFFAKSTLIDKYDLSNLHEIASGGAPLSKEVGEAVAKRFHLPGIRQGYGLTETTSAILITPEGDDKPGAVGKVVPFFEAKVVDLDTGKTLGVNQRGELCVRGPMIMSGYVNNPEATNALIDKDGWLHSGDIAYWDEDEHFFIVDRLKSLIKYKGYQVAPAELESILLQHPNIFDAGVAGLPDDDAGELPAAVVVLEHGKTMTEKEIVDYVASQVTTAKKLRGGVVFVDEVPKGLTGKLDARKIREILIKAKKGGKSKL
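Purified P. pyralis luciferase (10nM final) with 10uM D-luciferin and 10uM ATP (Km levels) in 50mM Tris acetate pH 7.5, 10mM Mg acetate, 0.01% Tween-20, 0.05% BSA; qHTS 6-point titration, ~60 µM downward; luminescence read.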
uPA generation: blocks generation of uPA at the cell surface; cell surface uPA generation assay, qHTS; Potency, µM (titrated, usually from 38.3 µM), for inactives: at the highest dose activity change, negative = inhibition, actives largely listed as inhibitors; 330,000 tested, 0.31% active; AID 540303; active means well fitted inhibition curve with a large enough effect; inconclusive means small, poorly fitted or top-dose-only effect; inactive means no such curve, though single readings can be large or run the other way; tested in mouse RAW 264.7 cells; further: on the % scale 0 is the no-effect control and ±100 the full control effect; nearly all actives have a fitted effect of over 55% in size
NPC1 prom act: NPC1 promoter activation; 320,000 tested, 2.4% active; Potency, µM (doses to about 9.22 µM), inactives show top-dose activation, actives largely listed as activators; Huh7 NPC1 promoter luciferase reporter, 24 h; further: % of control where 0% means no effect; nearly all actives have a fitted effect of over 60% in size
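In 1536-well qHTS, Huh7 cells harboring an NPC1 promoter–luciferase construct received compound for 24 h; activation was quantified by luminescence following luciferase reagent addition.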
The depositor's hits bear a star; ? = inconclusive; nt = not tested or not shown; [ ] = remark or other dose. Unless noted, the call rests on the fitted dose curve; in most records, active means well fitted curve in the direction sought with a large enough effect; inconclusive means small, poorly fitted or top-dose-only effect, or another doubt; inactive means no such curve, though single readings can be large; an effect the other way counts as inactive or inconclusive. Potency means the concentration at half of the fitted maximal effect.

SMILES	SMN2 splice enh	ELG1 genotoxic	Rab9 prom act	FLuc modulator	uPA generation	NPC1 prom act
Clc1ccc(-n2ncc3c(NCC4CCCO4)ncnc32)cc1 (stereo not drawn)	5µM*	?	0.45µM*	1.7µM*	10µM*	0.63µM*
N/C(=N\OC(=O)c1cc([N+](=O)[O-])ccc1Cl)c1ccccn1	nt	7%	-13%	24µM*	-24%	3%
CCOc1ccccc1NC(=O)C(NS(=O)(=O)c1cccc2nsnc12)c1ccccc1 (stereo not drawn)	nt	nt	nt	-17%	nt	nt
O=S(=O)(O)c1cc2oc(-c3ccccc3)nc2c2ccccc12	nt	-4%	22%	9.5µM*	-29%	16%
CC(C)(C)c1ccc(C(=O)Nc2ccc(F)cc2)s1	nt	2.9µM*	0.63µM*	1.2µM*	-8%	0.71µM*
CCN1CCN(c2csc3ccc(Br)cc3c2=O)CC1	nt	nt	nt	13µM*	nt	nt
COc1cc(OC)cc(-c2nc(-c3ccccc3OC)no2)c1	14%	8%	21%	-15%	4%	9%
Cc1ccc2c(c1)NC(=O)c1cccnc1N2	11µM*	?	?	12µM*	-7%	3.2µM*
O=C(/C=C/c1ccccc1F)N1CCN(c2ccccn2)CC1	nt	10%	8%	?	4%	6%
CC(=O)Nc1cccc(OCCCNC(=O)c2ccc(C(C)(C)C)cc2)c1	nt	0%	17%	19µM*	-17%	14%
COc1ccc(-n2c(O)c(/C=C3\C=Nc4ccccc43)c(=O)[nH]c2=O)cc1	nt	-1%	6%	2%	3%	8%
CC(=O)c1ccc(NC(=O)[C@@H]2CCCN2C(=O)OC(C)(C)C)cc1	nt	?	22%	?	2%	?
Cc1cc(C)c2nc3c(c([C@H](O)C4CCCCN4)c2c1)CC/C3=C/c1ccc(Cl)cc1 (stereo partly drawn)	10%[9.22 µM]	nt	nt	nt	nt	nt
OCC1OC(n2ccc3c(SCc4ccccc4)ncnc32)C(O)C1O (stereo not drawn)	nt	nt	nt	nt	5%	nt
COc1cccc(Nc2nc(-c3sc(NC(=O)c4ccco4)nc3C)cs2)c1	1%	-8%	-6%	24µM*	0%	-6%
CS/C(N)=N/N=C/c1c(O)ccc2ccccc12	nt	?	?	3µM*	-6%	-1%
C/C(=N\NC(=O)c1ccccc1F)c1cccc(NC(=O)c2ccccc2)c1	nt	?	11%	2.7µM*	-1%	24%
CC(=O)Nc1ccc2oc(C)nc2c1	nt	-1%	2%	-2%	-3%	0%
CCC(=O)Nc1cccc(NC(=S)NC(=O)c2ccccc2Cl)c1	-5%	-1%	3.5µM*	?	6%	?
COc1ccc2c(c1)CCc1c-2n[nH]c1C(=O)NCCC(C)C	nt	2.6µM*	0.79µM*	1.3µM*	?	1µM*
COc1ccc(SCc2cc(=O)c3cc(Cl)ccc3[nH]2)cc1	nt	nt	nt	4%	nt	nt
O=[N+]([O-])c1cccc(C2=NC(c3ccccc3)CO2)c1 (stereo not drawn)	2%	?	?	27µM*	13%	?
CC(Cc1ccccc1)NC(=O)c1ccc([N+](=O)[O-])cc1 (stereo not drawn)	14µM*	?	1.8µM*	12µM*	0%	2.8µM*
COc1ccc(Nc2c(-c3ccc(C)o3)nc3cc(C)ccn23)cc1	-4%	nt	nt	17µM*	nt	nt
O=[N+]([O-])c1cc(/C=N/O)ccc1N1CCCC1	14%	-10%	2%	-5%	3%	0%
SMILES	SMN2 splice enh	ELG1 genotoxic	Rab9 prom act	FLuc modulator	uPA generation	NPC1 prom act
CCOC(=O)[C@H]1[C@H]2COc3ccc(OC)cc3[C@@H]2N2C(=O)CN(Cc3ccc(OC)cc3)C(=O)[C@@]12C	nt	-1%	-1%	-1%	12%	0%
COc1ccccc1/C=C1/C(=O)N(c2ccc([N+](=O)[O-])cc2)N=C1C	nt	3%	4%	?	7%	0%
N#C/C(=C(/O)COc1ccccc1)c1nc2ccccc2s1	2%	-6%	-1%	19µM*	1%	-1%
CCC(=O)Oc1cccc(C(=O)Nc2cccc(NC(=O)c3ccco3)c2)c1	nt	-9%	-3%	?	5%	3%
C/C(=N\OC(=O)c1cccc(Cl)c1)c1sc(C)nc1C	nt	4%	6%	6.7µM*	0%	-3%
CCN=C(NS(=O)(=O)c1ccc(Br)cc1)c1ccc(Cl)cc1	0%	5%	-7%	7%	23%	1%
CC(=O)c1ccc(N2CCN(S(=O)(=O)c3cc(-c4onc(C)c4C)ccc3C)CC2)cc1	nt	nt	nt	2%	nt	nt
c1ccc(Nc2nc3ccccc3n3cnnc23)cc1	-36%	0%	-2%	2%	-7%	0%
CCOc1ccc(C2OCCC(C)O2)cc1OC (stereo not drawn)	nt	nt	nt	nt	4%	nt
COC(=O)c1cccnc1-n1c(=O)c2cccnc2n(CC(=O)Nc2ccccc2F)c1=O	-4%	nt	nt	-2%	nt	nt
CCOC(=O)C1CCN(C(=O)c2c(C)nn(-c3ccc(F)cc3)c2-n2cccc2)CC1	nt	nt	nt	1%	nt	nt
COc1cc(SC)ccc1C(=O)Nc1ccccc1C#N	13µM*	9.2µM*	3%	?	-5%	-1%
O=C(Oc1ccc(-c2cnc3ccccc3n2)cc1)c1ccc(Br)o1	?	9.2µM*	27%	?	-8%	?
CCn1cc(/C=C(\NC(=O)c2ccccc2Cl)C(=O)NCCCn2ccnc2)c2ccccc21	0%	nt	nt	-10%	nt	nt
C[C@]12C[C@@](C)(C=C1/C=C/c1ccc(F)cc1)C(=O)C[C@H]2c1ccc(F)cc1	2%	nt	nt	nt	nt	nt
N#Cc1cc2c(nc1SCC(=O)Nc1nccs1)CCCCC2	1µM*	0.12µM*	0.28µM*	0.67µM*	nt	0.28µM*
O=C(CN1C(=O)NC2(CCCCCC2)C1=O)c1ccc2c(c1)OCCO2	18µM*	4.1µM*	2.8µM*	9.5µM*	-3%	2µM*
COc1ccc(/C(C)=N/NC(=O)c2cc(-c3cccnc3)nc3ccccc23)cc1	15%	19%	-2%	0%	-3%	-2%
CCC(C)NC(=O)CSc1nc(-c2ccc(F)cc2)cc(C(F)(F)F)n1 (stereo not drawn)	2%	nt	nt	1%	nt	nt
O=C(Nc1cccnc1)c1coc(=O)c2ccccc12	-4%	1%	-1%	1%	-6%	-10%
COc1ccc(OCCCC(=O)Nc2cc(S(=O)(=O)N3CCCCC3)ccc2OC)cc1	nt	0%	-1%	-2%	2%	-1%
Cc1ccc(C(=O)/C=C/Nc2ccc3c(c2)OCO3)cc1	?	?	0.71µM*	0.27µM*	-10%	0.71µM*
Cn1c(CN2CCOCC2)nc2cc(NC(=O)c3ccccc3[N+](=O)[O-])ccc21	nt	nt	nt	-6%	nt	nt

Bioassay records as filed in PubChem.
